Where a name gives a salt, the structure may show the parent alone. Unmarked numbers belong to inactive results.
The compounds below were run on Plasmodium falciparum NF54/iGP1_RE9H ulg8 stage V gametocytes (assay: gametocyte viability (luciferase signal relative to DMSO control) (% of DMSO control); higher = less gametocytocidal activity, active = 50 or less). Settings: concentration: 1 µM; exposure time: 72 h.
Method: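 Synchronous P. falciparum NF54/iGP1_RE9H ulg8 mature stage V gametocytes (day 12) were exposed to Cayman Epigenetics Screening Library compounds at 10 µM or 1 µM for 72 h at 37 °C. Viability was read as RE9H luciferase bioluminescence, normalised to DMSO plate controls (100%); 50 µM methylene blue was the positive control.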
With `Cc1sc2c(c1C)C(c1ccc(Cl)cc1)=NC(CC(=O)O)c1nnc(C)n1-2` (single isomer, unassigned; (+)) [(+)-JQ1 (free acid)] the gametocyte viability was 85.8. For `C[S+]([O-])CCCCN=C=S` (centres undefined) [Sulforaphane], the gametocyte viability was 99.8. `N[C@@H]1C[C@H]1c1ccccc1` [Tranylcypromine (hydrochloride)] showed a gametocyte viability of 91.7. With `CN(C)NC(=O)CCC(=O)O` [Daminozide] the gametocyte viability was 95.2. `Cc1sc2c(c1C)C(c1ccc(Cl)cc1)=N[C@@H](CC(N)=O)c1nnc(C)n1-2` showed a gametocyte viability of 90.9. `CC1=CC(=O)c2c(O)cccc2C1=O` [Plumbagin] gave a gametocyte viability of 71.2. With `COc1cc(C(=O)N2CC[C@@H](O)[C@@H](N)C2)cc2nc(-c3cc4ccccc4n3CC3CC3)n(C)c12` [GSK484 (hydrochloride)] the gametocyte viability was 94.7.

Same assay, conditions: concentration: 10 µM; exposure time: 72 h
`Cc1sc2c(c1C)C(c1ccc(Cl)cc1)=NC(CC(=O)O)c1nnc(C)n1-2` (single isomer, unassigned; (+)) [(+)-JQ1 (free acid)] showed a gametocyte viability of 88.2. `C[S+]([O-])CCCCN=C=S` (centres undefined) [Sulforaphane] was tested, and the gametocyte viability was 96.2. Work on `N[C@@H]1C[C@H]1c1ccccc1` [Tranylcypromine (hydrochloride)] yielded a gametocyte viability of 91.4. `CN(C)NC(=O)CCC(=O)O` [Daminozide] showed a gametocyte viability of 88.8. `Cc1sc2c(c1C)C(c1ccc(Cl)cc1)=N[C@@H](CC(N)=O)c1nnc(C)n1-2` gave a gametocyte viability of 93.5. In the case of `CC1=CC(=O)c2c(O)cccc2C1=O` [Plumbagin], the gametocyte viability is reported as 16.7 (active). With `COc1cc(C(=O)N2CC[C@@H](O)[C@@H](N)C2)cc2nc(-c3cc4ccccc4n3CC3CC3)n(C)c12` [GSK484 (hydrochloride)] the gametocyte viability was 41.8 (active).

Reference: the supplement of paper PMC12297408
